Hits are enriched below; roughly 21% of the tested compounds scored in any of these assays.
Pf growth 96h – Primary qHTS for delayed death inhibitors of the malarial parasite plastid, 96 hour incubation. P. falciparum luciferase reporter growth, 96 h. Potency, µM (doses to about 28.7 µM), inactives show top-dose activity change, negative = inhibition, most hits filed as inhibitors. hit rate 6.9% among 320,000. AID 504834, 2011; further: potency means the concentration at half of the fitted maximal effect; on the % scale 0 is the no-effect control and ±100 the full control effect
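Luminescence readout: decreased luciferase signal marks inhibited growth of reporter-expressing P. falciparum in infected red cells (2% hematocrit, 0.05% parasitemia final), exposed to compound two generations (96 h, 37 C, 5% CO2).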
Cycloheximide cs – Cycloheximide Counterscreen for Small Molecule Inhibitors of Shiga Toxin. cell reporter, cycloheximide protein synthesis inhibition counterscreen. max response, %. hit rate 12% among 300,000; in the data active means max response mostly above about 13%, no sharp cut-off; inactive means mostly below about 14%; further: read at 38.3 µM for the half of the compounds with a filed dose; 0% is about no effect
Pf growth 48h – Primary qHTS for delayed death inhibitors of the malarial parasite plastid, 48 hour incubation; P. falciparum luciferase growth in erythrocytes, 48 h; Potency, µM (series often up to 28.7 µM), for inactives: at the top dose activity change, negative = inhibition, hits mostly inhibitors; hit rate 5.9% among 310,000; further: potency means the concentration at half of the fitted maximal effect; on the % scale 0 is the no-effect control and ±100 the full control effect
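Read-out is firefly luciferase luminescence from an integrated reporter in P. falciparum, so falling signal marks reduced parasite growth. Infected erythrocytes were at 2% hematocrit and 0.1% parasitemia (final) in Albumax-supplemented RPMI 1640.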
Shiga inhibitor – A qHTS for Small Molecule Inhibitors of Shiga Toxin; Vero cells, Shiga toxin protein synthesis inhibition reporter; inhibition, % at 38.7 µM; hit rate 9.2% among 290,000; AID 2315, 2010; in the data active means inhibition mostly above about 28%, no sharp cut-off; inactive means mostly below about 43%; further: 0% is about no effect
The depositor's hits bear a star; u = inconclusive; x = no result given; [ ] = another dose, or the depositor's remark. Unless noted, the call rests on the fitted dose curve; in most records, active means well fitted inhibition curve with a large enough effect; inconclusive means small, poorly fitted or top-dose-only effect, or another doubt; inactive means no such curve, though single readings can be large or run the other way.

SMILES | Pf growth 96h | Cycloheximide cs | Pf growth 48h | Shiga inhibitor
COc1ccc(NC(=O)Nc2cccs2)cn1 | 22% | 9.5* | 12% | 18
O=C(Nc1ccnn1C1CCN(C(=O)Cc2ccccc2F)CC1)C1CC1 | 115% | -1 | 11% | 12
O=C(Nc1nc(-c2ccccn2)cs1)C1CC(=O)N(c2ccc3c(c2)OCCO3)C1 (stereo not given) | u | 25* | 14% | 18
O=S(=O)(NC1=NCCC1)c1cccc(NS(=O)(=O)c2ccc(OC(F)(F)F)cc2)c1 | -4% | -2 | 12% | -8
CCc1nn(C(CC)C(=O)NCCc2ccc(OC)cc2OC)c(=O)c2cc3occc3n12 (stereo not given) | 3% | -2 | 4% | -2
CC1CCCC(C)N1C(=O)CSc1nc2ncnc(N)c2[nH]1 (stereo not given) | 0.74µM* | -2 | 6% | 18
Cc1cccc(NC(=O)CN(CC2CCCO2)C(=O)c2ccc(S(C)(=O)=O)cc2)c1C (stereo not given) | 86% | x | 56% | x
COc1cccc(N(CC(=O)NC2CCCC2)C(=O)CCC(=O)Nc2nccs2)c1 | -4% | -2 | 2% | -12
O=C1/C(=C/c2ccc(O)cc2)COc2ccccc21 | 38% | 29* | 108% | 45*
CCC1CCCCN1CC(=O)c1c(C)[nH]c2cc(C)ccc12 (stereo not given) | 5% | 8 | 0% | -5
COc1ccc(NC(=O)[C@@H]2CCCN2C(=O)[C@@H]2Cc3ccccc3CN2C(=O)OC(C)(C)C)cc1 | 12µM* | 23 | 12µM* | 22
O=C(c1cccc(C(F)(F)F)c1)N1CCc2c([nH]c3ccccc23)C1C(F)(F)F (stereo not given) | 12µM* | -3 | 8.3µM* | 11
C/C(=N/Nc1nc(C)cc(-c2ccccc2)n1)c1ccco1 | x | 21* | -27% | 56
O=C(N/N=C/C=C\c1ccccc1[N+](=O)[O-])c1ccco1 | u | 12 | u | -2
COc1ccc(CC(=O)NNC(=O)COc2ccc(Cl)cc2C)cc1S(=O)(=O)N1CCOCC1 | -11% | x | -16% | x
O=S(=O)(NCc1cn2ccccc2n1)c1cccs1 | 2% | 29* | 35% | 53*
COc1cc2c(cc1OC)CN(c1nc(CN3CCCCC3)nc3sc4c(c13)CCCC4)CC2 | 1.9µM* | -4 | 3.3µM* | -5
CC(C)c1nnc(NC(=O)CS(=O)(=O)c2ccccc2)s1 | -2% | -4 | 12% | -6
CCOc1ccc(NC(=S)NNC(=S)Nc2cccc(C(F)(F)F)c2)cc1 | 13µM* | 11 | u | 53
C/C(=N\NC(=O)COc1cc(C)cc(C)c1)c1cccc(NC(=O)C2CCC2)c1 | 2% | 6 | 13% | -28
O=S(=O)(NC(=NC1CCCCC1)c1ccccc1)c1ccc(F)cc1 | 9.3µM* | 2 | u | 1
C[N+]1(CC2COC(c3ccccc3)(C3CCCCC3)O2)CCCCC1 (stereo not given) | 5.9µM* | x | 1.1µM* | x
CC(Nc1c[nH]c(=O)[nH]c1=O)c1ccccc1 (stereo not given) | 0% | -4 | 24% | -4
Nc1nc(Nc2ccccc2)nc(NCc2ccco2)c1[N+](=O)[O-] | u | -2 | u | 0
CCOC(=O)[C@@H]1[C@H]2COc3cc(OC)ccc3[C@H]2N2C(=O)N(c3cccc(Cl)c3)C(=O)[C@]12C | u | 1 | u | -3
SMILES | Pf growth 96h | Cycloheximide cs | Pf growth 48h | Shiga inhibitor
Cc1ccc2c(c1)C1CN(C)CCC1N2Sc1ccccc1[N+](=O)[O-] (stereo not given) | 10µM* | -7 | u | -9
CCN(CC)S(=O)(=O)c1ccc(OC(C)C)c(NC(=O)c2c3c(nc4ccccc24)CCN(Cc2ccccc2)C3)c1 | 2.9µM* | 1 | 2.6µM* | -3
CCOc1ccc(CN(C)C(=O)CNC(=O)c2ccc(Br)o2)cc1OC | 2% | -9 | -6% | -12
NC(=O)c1ccc(NC(=O)CSc2nnc(-c3cccnc3)n2Cc2ccco2)cc1 | 17% | -6 | 2% | -2
Cc1ccc(NC(=O)c2ocnc2C)cc1Cl | u | 52* | 144% | 70*
COc1ccc(NC(=O)CN(C)C(=O)c2oc3ccccc3c2C)cc1 | 3.7µM* | 15 | u | 26
CC(=O)Nc1nc(-c2ccc3c(c2)CC(C)N3C(=O)C2CC2)c(C)s1 (stereo not given) | -11% | 20* | -14% | 65*
CN(C)C1=NCCN1CCc1ccccc1 | 66% | x | 10% | x
COc1ccc(/C=N/NC(=O)c2ccc3c(c2)NC(=O)C(C)(C)O3)cc1OC | 6% | -5 | -1% | -8
CC1CCC2(CC1)NC(=O)N(CC(=O)NCCc1ccc(F)cc1)C2=O (stereo not given) | -14% | x | -13% | x
C#CCOCCOCCOCCNc1nc(N2CCN(C(=O)CCCCCCCCCCNC(=O)[C@@H](CCSC)n3cc(CCO)nn3)CC2)nc(N2CCN(C(=O)CCCCCCCCCCNC(=O)[C@H](CCSC)n3cc(CCO)nn3)CC2)n1 | 0.29µM* | x | 0.33µM* | x
Cc1cc(NCCCCO)n2c(nc3ccccc32)c1C#N | 27% | -1 | 10µM* | -2
C[C@@H](NC(=O)Cn1ccc(N)nc1=O)c1cccc2ccccc12 | 8% | x | 43% | x
O=c1ccc(-c2ccc(S(=O)(=O)NCC3CCN(Cc4cccc(F)c4)CC3)s2)n[nH]1 | u | -9 | 5.2µM* | -5
CN(C)c1ccc(-c2nnn(CC(=O)NCc3ccc4c(c3)OCO4)n2)cc1 | u | 28* | 38% | 59
S=C(NCc1ccccc1)NCc1ccccc1Cl | u | 9 | 6% | -8
O=C(NCCN1CCOCC1)C1(C(F)(F)F)C/C(=C\Cc2ccccc2)CCCO1 (stereo not given) | x | 5 | x | 8
Cc1ccc(C(=O)C(C)OC(=O)c2nc(Cl)ccc2Cl)cc1 (stereo not given) | -7% | -2 | 8% | -17
C=CCn1c2ccccc2c2nnc(SC(CC)C(=O)Nc3sc4c(c3C#N)CCCC4)nc21 (stereo not given) | x | 24* | -16% | 7
COc1ccccc1/C=C1\CCC(C2CCCC2)C1=O (stereo not given) | 15µM* | 34* | 57% | 43*
CCOC(=O)c1nnn(-c2nonc2N)c1CN1CCCC1 | 0.66µM* | 1 | -13% | -6
O=C(NCC(=O)N1CCN(c2ccccc2)CC1)c1ccco1 | u | 22 | 23% | 21
CCOc1ccc(N(C(=O)Cn2nnc3ccccc32)C(C(=O)NC(C)(C)CC)c2cccn2C)cc1 (stereo not given) | 2% | -1 | 13µM* | 11
COc1ccc2[nH]c(C(=O)N3CCC(CO)(Cc4cccc(C(F)(F)F)c4)CC3)c(C)c2c1 | u | -2 | u | 7
O=C(COc1ccc(F)cc1Cl)Nc1ccc(N2CCOCC2)cc1N1CCOCC1 | u | x | 9.3µM* | x
Cn1ccnc1SCC(=O)c1ccc(C#N)cc1 | 8% | -4 | 15% | 23
Cc1[nH][nH]c(=O)c1C(c1cc([N+](=O)[O-])ccc1O)c1c(C)[nH][nH]c1=O | 125% | -1 | u | -12
